# In PubChem BioAssay (NCATS):
# “And” between values parts separate entries of the source, which are not always exact repeats. Identical values can stand only once. Inconclusive results are not listed. Where a call stands in place of a potency, no number is given. A number with no mark means an inactive call. The source made the active and inactive calls. The call rests on the fitted dose curve; in most records, active means well fitted curve in the direction sought with a large enough effect; inconclusive means small, poorly fitted or top-dose-only effect, or another doubt; inactive means no such curve, though single readings can be large; an effect the other way counts as inactive or inconclusive.
# Legend:
# [1] = molecular target: Cytochrome P450 3A7 (Homo sapiens) (UniProt P24462); experiment: Cytochrome P450 family 3 subfamily A member 7 (CYP3A7) small molecule antagonists: luciferase biochemical qHTS assay (AID 1963596); further: nearly all actives have a fitted effect of over 40% in size
# Sequence of Cytochrome P450 3A7 (Homo sapiens) (P24462 whole entry, looked up): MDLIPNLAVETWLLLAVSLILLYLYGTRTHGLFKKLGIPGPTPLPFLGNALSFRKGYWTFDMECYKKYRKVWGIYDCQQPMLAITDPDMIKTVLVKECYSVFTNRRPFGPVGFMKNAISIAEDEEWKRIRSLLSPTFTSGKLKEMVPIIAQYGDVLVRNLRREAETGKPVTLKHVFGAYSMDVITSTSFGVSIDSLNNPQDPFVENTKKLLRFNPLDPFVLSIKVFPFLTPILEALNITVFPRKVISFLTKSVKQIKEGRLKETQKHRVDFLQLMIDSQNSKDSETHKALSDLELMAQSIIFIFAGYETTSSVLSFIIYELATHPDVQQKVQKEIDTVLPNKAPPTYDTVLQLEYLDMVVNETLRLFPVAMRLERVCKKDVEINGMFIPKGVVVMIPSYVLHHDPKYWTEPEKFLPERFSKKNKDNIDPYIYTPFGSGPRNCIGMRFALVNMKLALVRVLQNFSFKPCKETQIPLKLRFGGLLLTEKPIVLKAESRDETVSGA
# Outline: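 Luminescence read-out (relative luminescence units) after 20 min with detection reagent, which stops the reaction. Enzyme, proluciferin substrate and compound preincubated 10 min, RT; NADPH regeneration system then started 1 h reaction. Ketoconazole as positive control.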
# [2] = Viability qHTS for spleen associated tyrosine kinase inhibitor (SYKi) naive MV4-11 cells (AID 1963823); further: nearly all actives have a fitted effect of over 40% in size; further: potency means the concentration at half of the fitted maximal effect
# Outline: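 Viability of MV4-11 AML cells lacking prior SYK inhibitor exposure is scored by CellTiter-Glo luminescence following 72 hr compound incubation at 37 C, 5% CO2, seeded at 500 cells per well.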
# [3] = Cellular viability qHTS for adrenocortical cancer (ACC) cell line SW-13 (AID 1963989); conditions: SW-13 ACC cells viability, CellTiter-Glo, 48 h; activity (max response): active compounds read low; further: nearly all actives have a fitted effect of over 65% in size; further: potency means the concentration at half of the fitted maximal effect;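 on activity (max response): cells grown in serum-free medium with ITS supplement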
# Outline: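 SW-13 cells in ITS-supplemented serum-free DMEM were plated overnight, then exposed for 48 h at 37C to compound titrations (up to 46 uM final). Viability was read by CellTiter-Glo luminescence; four-parameter logistic fits gave IC50 and efficacy.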
# [4] = Cellular viability qHTS for adrenocortical cancer (ACC) cell line NCI-H295R (AID 1963990); further: nearly all actives have a fitted effect of over 60% in size
# Outline: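 Luminescent ATP read-out (CellTiter-Glo, 20 min RT) after 48 h drug exposure of NCI-H295R cells; a titration up to 46 uM final. Data normalized to doxorubicin (100% inhibition) and DMSO (0%); 4-parameter fit gives IC50, max response.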
# [5] = Viability qHTS for spleen associated tyrosine kinase inhibitor (SYKi) drug resistant MV4-11 cells (AID 1963824); further: nearly all actives have a fitted effect of over 35% in size; further: potency means the concentration at half of the fitted maximal effect
# Outline: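 CellTiter-Glo luminescence, read 10 min after reagent addition, reports viability after a 72 hr compound exposure. Cells are an MV4-11 line made resistant to SYK inhibition, seeded at 500 per well onto compound-containing plates.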
smiles,measurement,setting,value
CC(=O)N[C@@H](CCC(=O)O)C(=O)O,Potency,[1],inactive
same,Potency,[2],inactive
same,activity (max response),[3],10.8%
same,Potency,[4],inactive
Cc1cn([C@H]2C[C@H](F)[C@@H](CO)O2)c(=O)[nH]c1=O,Potency,[1],inactive
same,Potency,[2],inactive
same,activity (max response),[3],3.39%
same,Potency,[4],inactive
CC(CC(C#N)(c1ccccc1)C(C)C)N(C)C (stereo not drawn),Potency,[1],inactive
same,Potency,[2],inactive
same,activity (max response),[3],3.72%
same,Potency,[4],inactive
CCCN(CCC)C(=O)C(CCC(=O)O)NC(=O)c1ccccc1 (stereo not drawn),Potency,[1],inactive
same,Potency,[2],inactive
same,activity (max response),[3],0.293% and -17.2%
same,Potency,[4],inactive
Cc1cc(=O)oc2cc(O[C@@H]3SC[C@@H](O)[C@H](O)[C@H]3O)ccc12,Potency,[1],inactive
same,Potency,[2],inactive
same,activity (max response),[3],12.3%
same,Potency,[4],inactive
Cc1c[nH]c2ccccc12,Potency,[1],inactive
same,Potency,[2],inactive
same,activity (max response),[3],13.2%
O=C1CC2(CCCC2)CC(=O)N1,Potency,[1],inactive
same,Potency,[2],inactive
same,activity (max response),[3],11.4%
same,Potency,[4],inactive
N=C(N)N1CCc2ccccc2C1,"activity change, negative = inhibition",[1],2.18% [at 4.83 µM]
same,viability (% of control),[2],81.1% [at 4.97 µM]
same,activity (max response),[3],-5.8%
same,"activity change, negative = viability loss",[4],-6.61% [at 3.81 µM]
CN1C(=O)CC(c2ccccc2)C1=O (stereo not drawn),Potency,[1],inactive
same,Potency,[2],inactive
same,activity (max response),[3],5.01%
same,Potency,[4],inactive
CC(=O)OCC(=O)NCCCOc1cccc(CN2CCCCC2)c1,Potency,[1],inactive
same,Potency,[2],inactive
same,activity (max response),[3],3.89%
CCN1CCN(Cc2ccc(NC(=O)Nc3ccc(Oc4cc(NC)ncn4)cc3)cc2C(F)(F)F)CC1,Potency,[1],inactive
same,Potency,[2],inactive
same,Potency,[3],3980 nM (active)
[Cl][In]([Cl])[Cl],Potency,[1],inactive
same,Potency,[2],inactive
same,Potency,[3],35500 nM (active)
CCCCC(CC)COC(=O)c1ccccc1O (stereo not drawn),Potency,[1],inactive
same,Potency,[2],596 nM (active)
same,activity (max response),[3],7.38%
CC(=O)Nc1ccc(S(=O)(=O)Nc2cc(C)on2)cc1,Potency,[1],inactive
same,Potency,[2],inactive
same,activity (max response),[3],11.6%
same,Potency,[4],inactive
NS(=O)(=O)c1cc(C(=O)O)cc(N2CCCC2)c1Oc1ccccc1,Potency,[1],inactive
same,Potency,[2],inactive
same,activity (max response),[3],-0.899%
same,Potency,[4],inactive
Cn1c([N+](=O)[O-])cnc1COC(N)=O,Potency,[1],inactive
same,Potency,[2],inactive
same,activity (max response),[3],-4.89%
same,Potency,[4],inactive
CC(C)(C)C(=O)NCCCC(=O)O,Potency,[1],inactive
same,Potency,[2],inactive
same,activity (max response),[3],7.9%
same,Potency,[4],inactive
CO[C@]1(NC(=O)CSC(F)F)C(=O)N2C(C(=O)O)=C(CSc3nnnn3CCO)CO[C@H]21,Potency,[1],inactive
same,Potency,[2],inactive
same,activity (max response),[3],-9.56%
same,Potency,[4],inactive
Cn1c(=O)n(-c2ccc(C(C)(C)C#N)cc2)c2c3cc(C#Cc4cccnc4)ccc3ncc21,Potency,[1],inactive
same,Potency,[5],44.7 nM (active)
O=C(O)c1ccc[n+]([O-])c1,Potency,[1],inactive
same,Potency,[2],inactive
same,Potency,[4],inactive
C[C@@H]1CC[C@@]2(OC1)O[C@H]1C[C@H]3[C@@H]4CC[C@H]5C[C@@H](O)CC[C@]5(C)[C@H]4CC(=O)[C@]3(C)[C@H]1[C@@H]2C,"activity change, negative = inhibition",[1],-8.63% [at 4.83 µM]
same,viability (% of control),[2],83.6% [at 4.97 µM]
same,"activity change, negative = viability loss",[4],-14.3% [at 3.81 µM]
CN(C)c1ccc(C2O[C@@H](c3ccccc3)C[C@H](c3ccccc3)O2)cc1 (stereo partly drawn),Potency,[1],inactive
same,Potency,[5],inactive
Oc1ccc(C(O)CNCCCCCCNCC(O)c2ccc(O)c(O)c2)cc1O (stereo not drawn),Potency,[1],inactive
same,Potency,[2],inactive
same,activity (max response),[3],-8.39%
same,Potency,[4],inactive
NCCNCCNCCN,Potency,[1],inactive
same,Potency,[2],inactive
same,Potency,[4],inactive
CC[N+](C)(C)c1cccc(O)c1,Potency,[1],inactive
same,Potency,[2],inactive
same,activity (max response),[3],8.29%
same,Potency,[4],inactive
CCCCCCCCCCCCCCCCO,Potency,[1],inactive
same,Potency,[2],inactive
same,activity (max response),[3],10.1%
same,Potency,[4],inactive
O=C1Nc2cc(Cl)ccc2Oc2ccccc21,Potency,[1],inactive
same,Potency,[2],inactive
same,activity (max response),[3],-3.37%
same,Potency,[4],inactive
O=C(Oc1ccccc1C(=O)O)c1ccccc1O,Potency,[1],inactive
same,Potency,[2],inactive
same,activity (max response),[3],-2.11%
same,Potency,[4],inactive
Nc1ncnc2c1ncn2[C@@H]1O[C@H](COP(=O)(O)O)[C@@H](O)[C@H]1O,Potency,[1],inactive
same,Potency,[2],inactive
same,activity (max response),[3],5.55%
same,Potency,[4],inactive
O=C(O)c1cc(=O)c2ccccc2o1,Potency,[1],inactive
same,Potency,[2],inactive
same,activity (max response),[3],-0.886%
same,Potency,[4],inactive
